# For some of these results: Measured potencies and affinities stand elsewhere.
# Experiments:
# Design in all cases: scale not given: direction of the effect not stated beside the values
# [1] = target: Protein translocase subunit SecA (Escherichia coli (strain K12)) (UniProt P10408); assay: Assay to Identify E. coli SecA ATPase Inhibitors; assay type: functional; details: 30 µM
# [2] = target: T1, Ubiquitin-activating enzyme e1, putative (Leishmania donovani (strain BPK282A1)) (UniProt E9BSI1); assay: Leishmania donovani Ubiquitin Activating Enzyme (LdE1); assay type: functional; details: 30 µM
# T1 sequence (whole entry): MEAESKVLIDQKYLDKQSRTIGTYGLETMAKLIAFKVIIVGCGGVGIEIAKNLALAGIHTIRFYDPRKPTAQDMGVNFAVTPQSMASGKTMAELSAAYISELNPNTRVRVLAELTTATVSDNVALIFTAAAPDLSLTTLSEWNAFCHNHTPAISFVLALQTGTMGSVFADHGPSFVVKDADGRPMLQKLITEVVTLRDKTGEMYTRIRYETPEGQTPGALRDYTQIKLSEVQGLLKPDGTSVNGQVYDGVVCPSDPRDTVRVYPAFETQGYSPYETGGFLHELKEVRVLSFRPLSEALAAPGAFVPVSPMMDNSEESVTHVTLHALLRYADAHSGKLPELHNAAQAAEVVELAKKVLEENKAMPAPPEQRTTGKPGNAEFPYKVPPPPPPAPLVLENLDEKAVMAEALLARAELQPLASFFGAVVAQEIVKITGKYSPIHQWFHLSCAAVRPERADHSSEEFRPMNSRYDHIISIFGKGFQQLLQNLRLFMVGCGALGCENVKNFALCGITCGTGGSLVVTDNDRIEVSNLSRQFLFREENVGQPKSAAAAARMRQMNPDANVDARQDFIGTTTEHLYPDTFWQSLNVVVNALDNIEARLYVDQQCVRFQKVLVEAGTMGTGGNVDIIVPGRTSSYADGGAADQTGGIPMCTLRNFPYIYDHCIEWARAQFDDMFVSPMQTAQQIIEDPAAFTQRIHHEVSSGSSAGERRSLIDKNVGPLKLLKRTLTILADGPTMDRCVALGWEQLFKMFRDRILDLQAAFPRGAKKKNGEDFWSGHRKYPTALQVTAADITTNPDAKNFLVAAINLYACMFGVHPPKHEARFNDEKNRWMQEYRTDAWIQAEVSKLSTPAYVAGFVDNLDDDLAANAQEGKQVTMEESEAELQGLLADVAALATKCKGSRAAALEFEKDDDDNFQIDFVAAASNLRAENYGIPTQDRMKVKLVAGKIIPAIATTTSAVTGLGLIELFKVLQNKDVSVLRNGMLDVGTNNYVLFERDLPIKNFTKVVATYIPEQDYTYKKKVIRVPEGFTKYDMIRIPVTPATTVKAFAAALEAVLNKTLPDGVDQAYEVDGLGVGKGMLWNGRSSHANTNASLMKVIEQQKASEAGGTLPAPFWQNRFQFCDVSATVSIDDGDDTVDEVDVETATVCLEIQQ
# [3] = target: AMP-activated protein kinase, AMPK (Homo sapiens) (UniProt P54646+O43741+P54619+Q9UGJ0+Q9Y478+Q13131+Q9UGI9); assay: AMP-dependent Kinase enzyme assay. An in vitro enzyme assay that detects ADP turnover that is directly proportional to AMPK activity. This uses naive AMPK that is activated during the assay with MK-8722; assay type: functional; details: 30 µM
# [4] = target: Sialic acid-binding Ig-like lectin 9 (Homo sapiens) (UniProt Q9Y336); assay: Hs-Siglec9 ALPHAscreen SOP 20170721; details: 10 µM
# Chain of Sialic acid-binding Ig-like lectin 9 (Homo sapiens) (Q9Y336 whole entry): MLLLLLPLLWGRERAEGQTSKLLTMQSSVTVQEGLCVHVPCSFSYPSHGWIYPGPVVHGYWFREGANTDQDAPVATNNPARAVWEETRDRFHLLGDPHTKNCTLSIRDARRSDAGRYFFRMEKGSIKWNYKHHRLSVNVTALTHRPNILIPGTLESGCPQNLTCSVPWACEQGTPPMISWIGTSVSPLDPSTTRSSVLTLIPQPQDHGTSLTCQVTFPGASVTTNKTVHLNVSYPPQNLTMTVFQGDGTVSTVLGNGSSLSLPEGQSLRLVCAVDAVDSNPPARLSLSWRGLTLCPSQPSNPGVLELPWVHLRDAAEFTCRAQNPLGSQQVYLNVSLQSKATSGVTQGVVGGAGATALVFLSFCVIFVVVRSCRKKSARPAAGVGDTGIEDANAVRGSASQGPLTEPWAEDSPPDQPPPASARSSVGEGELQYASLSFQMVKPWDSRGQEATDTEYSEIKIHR
# Trypanosoma cruzi = assay: Trypanosoma cruzi phosphomannomutase and mannose-1-phosphate guanylyltransferase assay; assay type: functional; details: 10 µM
# [5] = target: T2, Arginase-2, mitochondrial (Homo sapiens) (UniProt P78540); assay: in vitro enzyme assay to detect the production of urea directly proportional to the activity of Arginase II; assay type: functional; details: 33.3 µM; also: in the data most compounds retested in dose-response had high values
# T2 sequence (whole entry): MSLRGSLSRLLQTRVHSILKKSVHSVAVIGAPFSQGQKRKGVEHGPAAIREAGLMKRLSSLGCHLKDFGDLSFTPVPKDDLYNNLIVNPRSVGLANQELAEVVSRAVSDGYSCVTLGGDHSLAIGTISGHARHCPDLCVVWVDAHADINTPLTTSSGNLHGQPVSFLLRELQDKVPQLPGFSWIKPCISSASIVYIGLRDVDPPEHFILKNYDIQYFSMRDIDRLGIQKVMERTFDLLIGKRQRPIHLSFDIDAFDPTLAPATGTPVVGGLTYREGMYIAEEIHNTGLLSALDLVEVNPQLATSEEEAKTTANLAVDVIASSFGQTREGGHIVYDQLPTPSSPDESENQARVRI
# [6] = target: T3, Proteasome subunit beta (Trypanosoma cruzi) (UniProt O96673); assay: Trypanosoma cruzi proteasome chymotrypsin-like activity (TcProtChymo) assay.; also: in the data most compounds retested in dose-response had high values; assay type: functional; details: 9.37 µM
# T3 sequence (whole entry): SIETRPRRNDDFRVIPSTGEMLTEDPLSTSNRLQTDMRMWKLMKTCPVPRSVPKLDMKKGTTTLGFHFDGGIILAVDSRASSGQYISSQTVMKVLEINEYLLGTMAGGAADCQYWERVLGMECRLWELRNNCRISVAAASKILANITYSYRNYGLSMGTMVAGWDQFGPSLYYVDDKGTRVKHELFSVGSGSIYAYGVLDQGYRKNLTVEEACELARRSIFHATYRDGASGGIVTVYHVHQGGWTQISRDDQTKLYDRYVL
# Homo sapiens = organism: Homo sapiens; assay: To identify inhibition of the IFN signalling (Jak-Stat) pathway via expression of an eGFP reporter gene under the control of an IFN-stimulated response element (ISRE) containing MxA promoter.; assay type: functional; details: 30 µM
# [7] = target: T4, Tyrosyl-tRNA synthetase, putative (Trypanosoma cruzi (strain CL Brener)) (UniProt Q4DSP6); assay: Trypanosoma cruzi tyrosyl tRNA synthetase (TcYRS) _High Tyrosine SOP; assay type: functional; details: 30 µM; also: in the data most compounds retested in dose-response had high values
# T4 sequence (whole entry): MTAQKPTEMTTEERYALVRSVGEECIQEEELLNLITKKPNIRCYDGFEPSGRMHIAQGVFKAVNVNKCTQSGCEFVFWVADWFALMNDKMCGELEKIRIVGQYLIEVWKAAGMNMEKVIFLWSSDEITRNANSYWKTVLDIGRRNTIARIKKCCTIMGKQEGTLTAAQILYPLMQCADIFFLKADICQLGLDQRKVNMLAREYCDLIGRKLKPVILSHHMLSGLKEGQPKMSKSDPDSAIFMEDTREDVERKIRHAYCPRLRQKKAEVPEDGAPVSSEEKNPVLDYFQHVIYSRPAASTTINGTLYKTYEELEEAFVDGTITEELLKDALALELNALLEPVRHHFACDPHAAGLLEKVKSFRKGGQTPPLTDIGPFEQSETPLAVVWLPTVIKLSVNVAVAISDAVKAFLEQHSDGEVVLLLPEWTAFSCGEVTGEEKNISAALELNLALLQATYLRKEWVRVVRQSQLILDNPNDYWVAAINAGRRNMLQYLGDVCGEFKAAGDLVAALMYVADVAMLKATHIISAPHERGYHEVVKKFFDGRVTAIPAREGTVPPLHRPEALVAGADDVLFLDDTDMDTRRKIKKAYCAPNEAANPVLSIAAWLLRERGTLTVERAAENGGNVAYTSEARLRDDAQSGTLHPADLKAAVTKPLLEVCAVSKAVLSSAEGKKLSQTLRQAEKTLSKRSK
# [8] = target: T4, Tyrosyl-tRNA synthetase, putative (Trypanosoma cruzi (strain CL Brener)); assay: Trypanosoma cruzi tyrosyl tRNA synthetase (TcYRS) SOP; assay type: functional; details: 30 µM
# [9] = target: Chromo domain-containing protein 1 (Saccharomyces cerevisiae (strain ATCC 204508 / S288c) (Baker's yeast)) (UniProt P32657); assay: ScCHD-1 Enzyme Inhibition Assay; assay type: functional; details: 30 µM; also: in the data most compounds retested in dose-response had high values
# Chain of Chromo domain-containing protein 1 (Saccharomyces cerevisiae (strain ATCC 204508 / S288c) (Baker's yeast)) (P32657 whole entry, the tested form may be a part): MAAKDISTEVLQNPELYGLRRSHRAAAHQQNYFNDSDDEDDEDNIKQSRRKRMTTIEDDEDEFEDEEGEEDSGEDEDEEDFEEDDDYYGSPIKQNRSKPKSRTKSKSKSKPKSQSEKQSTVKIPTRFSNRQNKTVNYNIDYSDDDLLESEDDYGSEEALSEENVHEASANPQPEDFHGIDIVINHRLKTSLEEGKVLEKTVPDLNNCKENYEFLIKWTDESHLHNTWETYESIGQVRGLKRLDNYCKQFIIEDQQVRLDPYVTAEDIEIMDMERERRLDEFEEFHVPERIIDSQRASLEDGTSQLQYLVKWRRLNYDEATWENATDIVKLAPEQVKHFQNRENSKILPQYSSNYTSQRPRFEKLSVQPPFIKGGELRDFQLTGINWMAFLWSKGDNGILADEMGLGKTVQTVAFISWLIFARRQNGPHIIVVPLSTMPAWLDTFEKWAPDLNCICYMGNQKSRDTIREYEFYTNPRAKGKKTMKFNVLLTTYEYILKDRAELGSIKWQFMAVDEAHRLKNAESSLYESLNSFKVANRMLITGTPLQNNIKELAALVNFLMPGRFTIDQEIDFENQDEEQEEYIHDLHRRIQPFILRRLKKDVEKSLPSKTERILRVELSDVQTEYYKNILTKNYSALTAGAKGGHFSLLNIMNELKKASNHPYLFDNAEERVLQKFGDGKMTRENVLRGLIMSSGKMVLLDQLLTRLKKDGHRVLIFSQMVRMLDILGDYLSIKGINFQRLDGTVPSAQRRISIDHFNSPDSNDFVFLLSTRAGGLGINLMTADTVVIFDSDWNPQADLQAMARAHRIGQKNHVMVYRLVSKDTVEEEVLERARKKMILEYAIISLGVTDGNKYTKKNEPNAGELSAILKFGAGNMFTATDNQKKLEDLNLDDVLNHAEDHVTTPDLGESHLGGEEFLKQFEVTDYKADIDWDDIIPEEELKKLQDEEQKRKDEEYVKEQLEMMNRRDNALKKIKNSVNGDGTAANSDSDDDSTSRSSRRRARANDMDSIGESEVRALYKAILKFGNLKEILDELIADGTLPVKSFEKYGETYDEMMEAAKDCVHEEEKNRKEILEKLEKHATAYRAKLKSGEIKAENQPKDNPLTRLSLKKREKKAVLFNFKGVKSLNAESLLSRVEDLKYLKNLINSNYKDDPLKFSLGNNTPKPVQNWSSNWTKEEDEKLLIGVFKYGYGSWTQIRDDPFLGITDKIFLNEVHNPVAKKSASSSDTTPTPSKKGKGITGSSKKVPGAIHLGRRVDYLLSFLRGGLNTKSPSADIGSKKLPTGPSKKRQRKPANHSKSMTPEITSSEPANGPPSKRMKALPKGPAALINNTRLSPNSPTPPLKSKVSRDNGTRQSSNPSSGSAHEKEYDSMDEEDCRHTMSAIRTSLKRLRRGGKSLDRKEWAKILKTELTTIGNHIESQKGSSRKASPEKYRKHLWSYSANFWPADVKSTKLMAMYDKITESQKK
# Chain of Protein translocase subunit SecA (Escherichia coli (strain K12)) (P10408 whole entry): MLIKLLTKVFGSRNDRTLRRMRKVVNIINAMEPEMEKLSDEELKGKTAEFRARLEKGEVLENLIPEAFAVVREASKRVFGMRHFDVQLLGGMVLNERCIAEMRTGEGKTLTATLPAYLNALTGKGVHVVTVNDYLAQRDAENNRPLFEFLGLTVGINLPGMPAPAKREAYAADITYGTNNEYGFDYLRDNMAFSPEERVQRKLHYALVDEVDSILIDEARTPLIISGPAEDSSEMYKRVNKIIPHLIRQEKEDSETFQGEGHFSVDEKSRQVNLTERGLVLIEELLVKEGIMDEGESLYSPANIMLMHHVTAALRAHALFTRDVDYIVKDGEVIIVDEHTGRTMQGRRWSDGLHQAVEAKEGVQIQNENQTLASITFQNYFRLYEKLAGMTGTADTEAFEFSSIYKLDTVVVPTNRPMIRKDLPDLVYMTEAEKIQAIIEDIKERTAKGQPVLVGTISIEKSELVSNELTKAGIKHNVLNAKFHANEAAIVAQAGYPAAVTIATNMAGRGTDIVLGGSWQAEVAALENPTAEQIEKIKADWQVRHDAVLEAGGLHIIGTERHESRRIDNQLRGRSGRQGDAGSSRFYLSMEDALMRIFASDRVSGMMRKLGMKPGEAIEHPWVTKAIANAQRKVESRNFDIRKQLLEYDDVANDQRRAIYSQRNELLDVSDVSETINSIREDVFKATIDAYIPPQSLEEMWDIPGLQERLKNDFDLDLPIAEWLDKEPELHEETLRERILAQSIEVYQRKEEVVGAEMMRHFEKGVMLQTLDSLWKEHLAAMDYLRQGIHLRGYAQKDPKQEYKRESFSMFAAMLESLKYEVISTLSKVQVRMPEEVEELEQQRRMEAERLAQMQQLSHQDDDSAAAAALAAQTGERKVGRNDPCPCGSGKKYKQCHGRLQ
compound,measurement,setting,value
CCC(O)CN1CCN(C(=O)c2cccn2Cc2ccccc2)CC1 (stereo not drawn),Percent Effect,[1],-7.42%
same,Percent Effect,[2],10.1%
same,Percent Effect,[3],-1.72%
same,Percent Effect,[4],3.91%
same,Percent Effect,Trypanosoma cruzi,-5.95%
same,Percent Effect,[5],-0.38%
same,Percent Effect,[6],-3.69%
same,Percent Effect,Homo sapiens,20.8%
same,Percent Effect,[7],0.493%
same,Percent Effect,[8],11.4%
same,Percent Effect,[9],-3.89%
O=C(c1cccc(N2CCCC2=O)c1)N1CCCC(n2cncn2)C1 (stereo not drawn),Percent Effect,[1],-5.98%
same,Percent Effect,[2],13.5%
same,Percent Effect,[3],-31.2%
same,Percent Effect,[4],2.17%
same,Percent Effect,Trypanosoma cruzi,-1.6%
same,Percent Effect,[5],-1.6%
same,Percent Effect,[6],-0.18%
same,Percent Effect,Homo sapiens,7.08%
same,Percent Effect,[7],8.37%
same,Percent Effect,[8],13.6%
same,Percent Effect,[9],-5.4%
CC(=O)c1cccc(NC(=O)COc2c(C)n(C)ccc2=O)c1,Percent Effect,[1],-3.77%
same,Percent Effect,[2],9.33%
same,Percent Effect,[3],5.33%
same,Percent Effect,[4],5.82%
same,Percent Effect,Trypanosoma cruzi,-2.95%
same,Percent Effect,[5],-12.5%
same,Percent Effect,[6],16.1%
same,Percent Effect,Homo sapiens,7.79%
same,Percent Effect,[7],7.41%
same,Percent Effect,[8],20.5%
same,Percent Effect,[9],-2.85%
O=C1N(Cc2ccc(F)c(F)c2)CCCC12CCN(C1CCSCC1)C2 (stereo not drawn),Percent Effect,[1],-4.12%
same,Percent Effect,[2],-8%
same,Percent Effect,[3],-4.64%
same,Percent Effect,[4],30.2%
same,Percent Effect,Trypanosoma cruzi,9.25%
same,Percent Effect,[5],23.4%
same,Percent Effect,[6],9.77%
same,Percent Effect,Homo sapiens,3.27%
same,Percent Effect,[7],15.8%
same,Percent Effect,[8],25.9%
same,Percent Effect,[9],0.965%
CCn1nc(C(=O)N2CCCC(n3cncn3)C2)ccc1=O (stereo not drawn),Percent Effect,[1],-3.67%
same,Percent Effect,[2],5.2%
same,Percent Effect,[3],7.01%
same,Percent Effect,[4],5.16%
same,Percent Effect,Trypanosoma cruzi,6.76%
same,Percent Effect,[5],2.74%
same,Percent Effect,[6],9.78%
same,Percent Effect,Homo sapiens,-15.3%
same,Percent Effect,[7],0.952%
same,Percent Effect,[8],11.8%
same,Percent Effect,[9],-10.3%
COc1cc(CN(C)C(=O)Nc2cc(C)on2)ccc1SC,Percent Effect,[1],-9.88%
same,Percent Effect,[2],5.41%
same,Percent Effect,[3],-3.24%
same,Percent Effect,[4],0.0571%
same,Percent Effect,Trypanosoma cruzi,-2.73%
same,Percent Effect,[5],-24.2%
same,Percent Effect,[6],21.6%
same,Percent Effect,Homo sapiens,6.33%
same,Percent Effect,[7],9.9%
same,Percent Effect,[8],1.22%
same,Percent Effect,[9],-2.37%
CN(Cc1ccccc1Br)C(=O)Cn1nc(-c2ccc(F)cc2)oc1=O,Percent Effect,[1],2.65%
same,Percent Effect,[2],-5.26%
same,Percent Effect,[3],0.817%
same,Percent Effect,[4],-11.8%
same,Percent Effect,Trypanosoma cruzi,-6.33%
same,Percent Effect,[5],10.7%
same,Percent Effect,[6],10.8%
same,Percent Effect,Homo sapiens,10%
same,Percent Effect,[7],-24.5%
same,Percent Effect,[8],-28.6%
same,Percent Effect,[9],-1.2%
CCC(OC)C(=O)N1CCc2nc(NC)nc(C(=O)N3CCCC3)c2C1 (stereo not drawn),Percent Effect,[1],-2.18%
same,Percent Effect,[2],2.74%
same,Percent Effect,[3],-1.95%
same,Percent Effect,[4],7.16%
same,Percent Effect,Trypanosoma cruzi,-1.39%
same,Percent Effect,[5],-9.58%
same,Percent Effect,[6],15.5%
same,Percent Effect,Homo sapiens,19.2%
same,Percent Effect,[7],5.21%
same,Percent Effect,[8],16.1%
same,Percent Effect,[9],-3.16%
